Data: PubChem BioAssay (NCI)
Several values for one entry are separate records, joined by “and”; a condition that tells them apart may be missing. Equal values may be shown once. This is part of a sample that, as a whole, favours compounds with a hit. Of some 83,000 tested, about 20% had one in any assay.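 Note: values are percent growth. 100 is the growth of untreated cells, values between 100 and 0 indicate rising inhibition; between -100 and 0 indicates cell death.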 Activity calls are given as the source filed them. Rule for the calls: active = growth percent below 10; inactive = the rest.

The molecules below were run on MCF7 breast (assay: NCI-60 one-dose screen, 48 h (100 = growth as untreated, 0 = no growth, -100 = all killed)). Settings: 10 µM unless noted.

Compound | growth
Cn1c(COC(=O)NC2CCCCC2)c(COC(=O)NC2CCCCC2)c2ccc3cc(Cl)c(Cl)cc3c21 | -78.6% [100 µM] (active)
C[C@@H]1CCC([C@@H](C)[C@H]2CC[C@H]3[C@@H]4CC[C@H]5C[C@@H](O)CC[C@]5(C)[C@H]4CC[C@]23C)=NC1 | 8.1% [100 µM] (active) and -46.7% [100 µM] (active)
CC1(C=O)CCC23COC4(CCC5C6(C)CCC(OC7OCC(OC8OC(CO)C(O)C(OC9OC(CO)C(O)C(O)C9O)C8OC8OCC(O)C(O)C8O)C(O)C7OC7OC(CO)C(O)C(O)C7O)C(C)(C)C6CCC5(C)C4(C)CC2O)C3C1 (stereo not drawn) | -68.6% [100 µM] (active) and -39.6% [100 µM] (active)
On1c(-c2ccccc2)nc2ccccc2c1=S | 6.65% [100 µM] (active) and -68.9% [100 µM] (active)
C=CCO/N=C/c1cc(NC(=S)c2ccoc2C)ccc1Cl | -83.2% [100 µM] (active) and -45% [100 µM] (active)
CC1(C)CCC[C@]2(C)[C@@H](C=O)C(C=O)=CC[C@@H]12 | -13.9% [100 µM] (active) and -1.67% [100 µM] (active)
C=C1C(=O)C2=CC1CCC(=O)C1(C)CCC(OC(C)=O)C(C)(C)C1CC2O (stereo not drawn) | -80.9% [100 µM] (active) and -63.1% [100 µM] (active)
CC1(C)CCC2(C(=O)O)C(O)CC3(C)C(=CCC4C5(C)CCC(OC6OCC(O)C(O)C6OC6OCC(O)C(O)C6OC6OCC(O)C(OC7OC(CO)C(O)C(O)C7O)C6O)C(C)(C)C5CCC43C)C2C1 (stereo not drawn) | 76.4% [100 µM] (inactive) and 25.5% [100 µM] (inactive)
